Test results from PubChem BioAssay (Tox21).
Results filed as inconclusive are left out. The source made the active and inactive calls. Calls follow the shape of the full dose curve.

What was measured:
[1] = molecular target: Acetylcholinesterase (Homo sapiens) (UniProt P22303); test: Acetylcholinesterase (AChE) small molecule antagonists: colormetric cell-based qHTS assay (AID 1347395); details: SH-SY5Y cells AChE activity, colorimetric (Ellman); series mostly up to 115 µM; also: nearly all actives have a fitted effect of over 30% in size
Outline: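 Colorimetric read-out: DTNB detects thiocholine released when cellular AChE in SH-SY5Y cells hydrolyses acetylthiocholine. Cells attached overnight, received compound for 30 min at 37 C, then substrate mix for 90 min at 37 C.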

[2] = molecular target: Acetylcholinesterase (Homo sapiens) (UniProt P22303); test: Acetylcholinesterase (AChE) small molecule antagonists: enzyme-based qHTS assay (AID 1347397); details: Potency: AChE enzyme activity inhibition; outcome: AChE enzyme activity inhibition; series mostly up to 115 µM; also: nearly all actives have a fitted effect of over 55% in size
Outline: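 Recombinant human AChE, dispensed at 50 mU/mL, was preincubated with Tox21 10K compounds or DMSO vehicle for 30 min at room temperature. DTNB plus acetylthiocholine was then added, and thiocholine was measured colorimetrically after a further 10 min.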

[3] = molecular target: Acetylcholinesterase (Homo sapiens) (UniProt P22303); test: Acetylcholinesterase (AChE) small molecule antagonists: fluorescence cell-based qHTS assay (AID 1347398); details: SH-SY5Y cells; Potency: AChE activity; outcome: AChE activity; series mostly up to 115 µM; also: nearly all actives have a fitted effect of over 50% in size
Outline: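 Human SH-SY5Y cells were plated overnight at 37 C, exposed to compound for 30 min at 37 C, 5% CO2, then given acetylthiocholine plus Thiolite Green for 40 min at room temperature; thiocholine fluorescence (Ex/Em 490/520 nm) reports endogenous AChE activity.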

[4] = molecular target: Acetylcholinesterase (Homo sapiens) (UniProt P22303); test: Acetylcholinesterase (AChE) small molecule antagonists: enzyme-based qHTS assay with human liver microsomes (AID 1347399); details: Potency: qHTS inhibition; outcome: qHTS inhibition; series mostly up to 115 µM; also: nearly all actives have a fitted effect of over 60% in size
Outline: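 Recombinant human AChE (50 mU/mL in the enzyme mix) and human liver microsomes (0.25 mg/mL final) were preincubated with compound and NADPH (0.25 mg/mL final) for 30 min at 37 C. Acetylthiocholine/DTNB was then added; thiocholine was read colorimetrically after 10 min at room temperature.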

Measured: Potency

Acetylcholinesterase (Homo sapiens), sequence (P22303 whole entry, looked up): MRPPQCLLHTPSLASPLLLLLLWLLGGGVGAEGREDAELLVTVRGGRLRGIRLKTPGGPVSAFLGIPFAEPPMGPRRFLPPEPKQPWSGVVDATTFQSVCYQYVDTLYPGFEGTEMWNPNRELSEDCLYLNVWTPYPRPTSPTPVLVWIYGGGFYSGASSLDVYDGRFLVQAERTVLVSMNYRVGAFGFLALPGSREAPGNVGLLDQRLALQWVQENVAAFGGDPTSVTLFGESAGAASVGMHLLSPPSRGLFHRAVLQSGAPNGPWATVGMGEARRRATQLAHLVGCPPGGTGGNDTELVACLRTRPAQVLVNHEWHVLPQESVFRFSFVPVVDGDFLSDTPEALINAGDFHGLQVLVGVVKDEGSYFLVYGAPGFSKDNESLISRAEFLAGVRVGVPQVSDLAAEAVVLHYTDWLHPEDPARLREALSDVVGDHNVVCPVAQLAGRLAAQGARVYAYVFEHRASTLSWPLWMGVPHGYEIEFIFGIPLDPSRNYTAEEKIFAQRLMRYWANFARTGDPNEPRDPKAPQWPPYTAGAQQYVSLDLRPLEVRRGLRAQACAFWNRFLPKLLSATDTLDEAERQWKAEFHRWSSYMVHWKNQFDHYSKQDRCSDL

COc1cc(/C=C/C(N)=O)cc(OC)c1OC
inactive: all assays above

CC(C)OC(=O)OCOP(=O)(CO[C@H](C)Cn1cnc2c(N)ncnc21)OCOC(=O)OC(C)C
inactive: all assays above

COC(C)(C)CCO
inactive: all assays above

Nc1ccn([C@H]2CS[C@@H](CO)O2)c(=O)n1
inactive: all assays above

CC(=O)Nc1ccc(C(=O)O)cc1
inactive: all assays above

COc1cc(OC)nc(O[C@H](C(=O)O)C(OC)(c2ccccc2)c2ccccc2)n1
inactive: all assays above

Cc1cc(CCCOc2c(C)cc(-c3noc(C(F)(F)F)n3)cc2C)on1
inactive: all assays above

FC(F)(F)C(Cl)Br (stereo unspecified)
inactive: all assays above

CC(C)(C)CCCCCCOC(=O)c1ccccc1C(=O)OCCCCCCC(C)(C)C
inactive: all assays above

CCCCCCCCCCCCCC(=O)OC(C)C
inactive: all assays above

COc1cc(C)ccc1O
inactive: all assays above

CCn1cc(C(=O)O)c(=O)c2cc(F)c(N3CCNCC3)cc21
inactive: all assays above

O=c1[nH]cnc2c1ncn2[C@@H]1O[C@H](CO)[C@@H](O)[C@H]1O
inactive: all assays above

C[C@H](CCC(=O)O)[C@H]1CC[C@H]2[C@@H]3[C@H](O)C[C@@H]4C[C@H](O)CC[C@]4(C)[C@H]3CC[C@]12C
inactive: all assays above

CCCCOC(=O)C(C)OC(=O)CCC (stereo unspecified)
inactive: all assays above

O=C1OC(=O)c2cc(-c3ccc4c(c3)C(=O)OC4=O)ccc21
inactive: all assays above

CCCCNC(N)=O
inactive: all assays above

NCCc1ccn[nH]1
inactive: all assays above

NCc1cccc(CN)c1
inactive: all assays above

O=[Se](O)O
inactive: all assays above

C=Cc1ccccc1
inactive: all assays above

CCOC(=O)C(C)Oc1ccc(Oc2cnc3cc(Cl)ccc3n2)cc1 (stereo unspecified)
inactive: all assays above

S=C1NC=NC2N=CNC12 (stereo unspecified)
inactive: all assays above

Cc1cc(Br)ccc1NC(=O)CCl
inactive: all assays above

Cc1ccccc1Br
inactive: all assays above

CC1(C)S[C@@H]2[C@H](NC(=O)C(C(=O)O)c3ccccc3)C(=O)N2[C@H]1C(=O)O (stereo partly specified)
inactive: all assays above

O=Cc1ccccc1[N+](=O)[O-]
inactive: all assays above

COc1cc(NS(=O)(=O)c2ccc(N)cc2)ncn1
inactive: all assays above

Clc1cc(Cl)c(Cl)c(Cl)c1Cl
inactive: all assays above

CC(=O)C1=C(C)[C@@H]2C[C@@]3(C1)[C@H](C)CC[C@H]3C2(C)C
inactive: all assays above

O=C1c2ccccc2C(=O)c2c1ccc(O)c2O
inactive: all assays above

CCCC/C=C/C=C\C=O
inactive: all assays above

Cc1nc2ccc(CN(C)c3ccc(C(=O)N[C@@H](CCC(=O)O)C(=O)O)s3)cc2c(=O)[nH]1
inactive: all assays above

COc1cc(C(C)(C)C)c(O)c(C(C)(C)C)c1
inactive: all assays above

CCOC(=O)Oc1ccc(CCNC(=O)[C@H](CCSC)NC(C)=O)cc1OC(=O)OCC
inactive: all assays above

CCOC(=O)C1=NOC(c2ccccc2)(c2ccccc2)C1
inactive: all assays above

CO[C@@H]1[C@@H](OC(N)=O)[C@@H](O)[C@H](Oc2ccc3c(O)c(NC(=O)c4ccc(O)c(CC=C(C)C)c4)c(=O)oc3c2C)OC1(C)C
inactive: all assays above

COc1c(Cl)c(Cl)c(Cl)c(Cl)c1Cl
inactive: all assays above

NS(=O)(=O)c1ccc(C(=O)O)cc1
inactive: all assays above

CC1(N)CCC(C(C)(C)N)CC1 (stereo unspecified)
inactive: all assays above

CC[C@H](C)C(=O)O[C@H]1C[C@@H](C)C=C2C=C[C@H](C)[C@H](CC[C@@H]3C[C@@H](O)CC(=O)O3)[C@H]21
inactive: all assays above

COc1nccnc1CC(C)C
inactive: all assays above

CCOC(=O)COc1ccc(C)cc1
inactive: all assays above

O=C(OCCCCCOC(=O)c1ccccc1)c1ccccc1
inactive: all assays above

CCCCC(CC)COC(=O)/C=C/c1ccc(OC)cc1 (stereo unspecified)
inactive: all assays above

N#Cc1ccccc1
inactive: all assays above

CCCCCCCCCCCCCCNCCO
inactive: all assays above

CC(C)(C)C(O)/C=C/c1ccc2c(c1)OCO2 (stereo unspecified)
inactive: all assays above

Cc1cccc(C(=O)O)c1O
inactive: all assays above
